“And” between values parts separate entries of the source, which are not always exact repeats. Equal entries are not always repeated. Compounds without any hit were thinned out: in the full panel of roughly 79,000, 15% have a hit. Cut-off read from the data, not from the text of the source: active = growth inhibition above about 70%; inactive = the rest.
What was measured:
[1] = NCI Yeast Anticancer Drug Screen. Data for the rad50 strain (AID 155);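 note: 0% = growth of vehicle-only cultures of the same strain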; conditions: S. cerevisiae rad50 strain growth inhibition; at 50.0 µM; stronger effect = higher value
Procedure, shortened: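 Compounds were tested on a yeast strain with an engineered DNA damage repair alteration; the reported value is growth inhibition normalised to vehicle treatment.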

[2] = NCI Yeast Anticancer Drug Screen. Data for the mec2-1 strain (AID 157); conditions: S. cerevisiae mec2-1 strain, at 50.0 µM, stronger effect = higher value
Procedure, shortened: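 Strain: mec2-1 (DNA repair/cell cycle alteration). Compound exposure, then growth measured; inhibition expressed relative to vehicle.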

[3] = NCI Yeast Anticancer Drug Screen. Data for the sgs1 mgt1 strain (AID 161);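 note: 0% = growth of cultures given vehicle only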; conditions: S. cerevisiae sgs1 mgt1 strain, at 50.0 µM, stronger effect = higher value
Procedure, shortened: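 Test agents were incubated with a DNA-repair-mutant yeast strain. Growth was then read and compared against vehicle-treated controls.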

[4] = NCI Yeast Anticancer Drug Screen. Data for the cln2 rad14 strain (AID 165);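 note: 0% = growth equal to vehicle treated cultures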; conditions: S. cerevisiae cln2 rad14 strain, at 50.0 µM, stronger effect = higher value
Procedure, shortened: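 Compounds are applied to the cln2 rad14 yeast strain, and growth is then compared with that of vehicle-treated cultures to give inhibition.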

[5] = NCI Yeast Anticancer Drug Screen. Data for the bub3 strain (AID 167); conditions: S. cerevisiae bub3 mutant strain, at 50.0 µM, stronger effect = higher value
Procedure, shortened: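 Growth of a checkpoint-deficient yeast mutant is measured after compound exposure. Values represent inhibition relative to vehicle.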

[6] = NCI Yeast Anticancer Drug Screen. Data for the mlh1 rad18 strain (AID 175); conditions: S. cerevisiae mlh1 rad18 strain growth inhibition; at 50.0 µM; stronger effect = higher value
Procedure, shortened: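 Read-out is yeast growth inhibition, calculated against vehicle-only controls. The compound was applied to a strain engineered with DNA damage repair alterations.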

Measured: growth inhibition

COP(=O)(CC(=O)CCCCC1OCCO1)OC
inactive: [1] 2.25% | [2] 0% | [3] 1.3% | [4] -22.8% | [5] -5.3% | [6] -4.85%

C=CC(=O)OCCN(C)C
inactive: [1] 1.5% | [2] -4.65% | [3] -4.4% | [4] -0.25% | [5] 2.1% | [6] 1.65%

C1CCC(NC2CCCC2)C1
inactive: [1] 13.4% | [2] -0.5% | [3] 10.1% | [4] 11.7% | [5] -8.4% | [6] 5.45%

C=CCC1(CC=C)C(=O)N(C)C(=O)N(C)C1=O
inactive: [1] 7.25% | [2] 13.7% | [3] -6.75% | [4] 8.45% | [5] 5.2% | [6] -6.95%

CCCN(CCC)C(=O)[S-].CCCN(CCC)C(=O)[S-].[Ni+2]
inactive: [1] 35% | [2] -6.25% | [3] 33.4% | [4] -38.6% | [5] 2.7% | [6] -3.5%

COc1ccccc1NC1=NCC(C)S1 (configuration not stated)
inactive: [1] -10.2% | [2] -15.2% | [3] -52% | [4] 24.4% | [5] -14.4% | [6] -2.1%

O=[N+]([O-])c1cccc2cccc([N+](=O)[O-])c12
inactive: [1] -7.45% | [2] -28.1% | [3] -10.3% | [4] -86.7% | [5] -35% | [6] 11.3%

CCOc1ccc(P2(=S)SP(=S)(c3ccc(OCC)cc3)S2)cc1 (configuration not stated)
inactive: [1] -11.3% | [2] -20.9% | [3] -13.2% | [4] 20% | [5] 17.1% | [6] -13.8%

CN1C(=O)C(C)(C2=CCCCC2)C(=O)NC1=S (configuration not stated)
inactive: [1] 1.55% | [2] 1.65% | [3] 11.8% | [4] -17.4% | [5] -1.9% | [6] 11.9%

Cc1ccc(N)c(N)c1
inactive: [1] 18.6% and 6.85% | [2] -5% and -3.75% | [3] 9.3% and -3.35% | [4] 9.8% and 32.2% | [5] 7.75% and -7.95% | [6] 19% and 7.5%

OCC(Br)(Br)Br
inactive: [1] 44.4% | [2] -4.3% | [3] 19.5% | [4] 3.7% | [5] -2.55% | [6] 27.9%

CCC1(/C(C)=C/C(C)C)C(=O)NC(=O)NC1=O
inactive: [1] 15.8% and 16.3% | [2] 12.8% and 4.6% | [3] 1% and 6.15% | [4] 8.8% and -11.4% | [5] 4.65% and 2.35% | [6] 4.15% and 5.05%

Source: PubChem BioAssay (NCI)
